Laboratory results from PubChem BioAssay AID2098 (Broad Institute, 2009).
Hit rate of the full screen: of about 300,000 compounds, about 2,300 (0.77%) were called active. For the sample, actives were picked, then their nearest neighbours and some compounds at random. Unmarked numbers belong to inactive results.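 Rule for the calls: active = more than half of replicate wells show activity change below -50%, luminescence cut by over half; inconclusive = some wells, but at most half, below -50%; inactive = no replicate well below -50%.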

Assay: blocking HSF1-driven luciferase expression – cell-based, NIH3T3, luminescence, primary screen (AID 2098);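 note: luciferase reports HSF-1 transcriptional activity via heat shock element; 0% = median of DMSO wells and -100% = zero luminescence signal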
Conditions: NIH3T3-HGL HSE-luciferase, MG132-induced, luminescence 8 h; hits give low values; screened at 7.5 µM (by protocol)
In the case of CCn1ccnc1CN(C)C(=O)c1cc(COc2ccc(-n3cncn3)cc2)on1, the activity change, negative = inhibition is reported as -9.56%. In the case of Cc1ccc(-n2c(=O)cc(N3CCN(Cc4ccccc4)CC3)[nH]c2=O)cc1, the activity change, negative = inhibition is reported as -57.4% (active). O=C(Cc1ccc(Br)cc1)NCCc1ccccc1 showed an activity change, negative = inhibition of 3.74%. In the case of CCCNC(=S)N1CCCC(c2nc3ccccc3[nH]2)C1 (stereo not given), the activity change, negative = inhibition is reported as -82% (active). For O=C(NC1CCCCC1)c1ccc(-c2ccc(Cl)cc2)o1, the activity change, negative = inhibition was 43.4%. For COc1ccc(CNC(=O)C2CCCC2)cc1, the activity change, negative = inhibition was -0.797%. For CC1(C)S[C@@H]2[C@H](NC(=O)COc3ccccc3)C(=O)N2C1C(=O)OCc1ccccc1 (stereo not given in full), the activity change, negative = inhibition was 5.03%. In the case of O=C(CCCCCn1c(=S)[nH]c2cc3c(cc2c1=O)OCO3)N1CCN(c2ccc(F)cc2)CC1, the activity change, negative = inhibition is reported as 0.967%. With CCc1ccc(NC(=O)CC2C(=O)NCCN2C(=S)Nc2ccccc2)cc1 (stereo not given) the activity change, negative = inhibition was -1.21%. Work on CCC1Nc2ncnc(N3CCN(c4ccccc4)CC3)c2N(Cc2ccc(Cl)cc2)C1=O (stereo not given) yielded an activity change, negative = inhibition of 11.2%. In the case of CCN1CCN(C(=O)/C=C\C(=O)O)CC1, the activity change, negative = inhibition is reported as -4.12%. In the case of CCOc1cc(/C=N/NC(=O)c2cccc(S(=O)(=O)N3CCOCC3)c2)ccc1OCC(=O)N(C)C, the activity change, negative = inhibition is reported as -64.3% (active). For O=C(Nc1cccnc1)c1ccc(Cl)c([N+](=O)[O-])c1, the activity change, negative = inhibition was -4.95%. With O=c1oc2ccccc2cc1-c1cn(-c2ccccc2)c(=S)[nH]1 the activity change, negative = inhibition was -88.1% (active). COc1ccc(/C=N/NC(=O)CNC(=O)c2ccc(S(=O)(=O)N3CCCC3)cc2)c(OC)c1 gave an activity change, negative = inhibition of -4.96%. Molecule CN(Cc1c(F)cccc1Cl)C(=O)CNC(=O)c1ccc2c(c1)OCO2 has an activity change, negative = inhibition of 2.65%. With O=C(Nc1ncccc1O)c1ccc(C(=O)c2ccccc2)cc1 the activity change, negative = inhibition was -2.64%. For O=C(CSc1ncccn1)NCCc1ccccc1, the activity change, negative = inhibition was -68.6% (active). COc1ccc(OCc2cccc(C(=O)N3CCCC3)c2)cc1 gave an activity change, negative = inhibition of -11%. Cc1ccc(N2CC(C(=O)N3CCC4(CC3)CC(=O)c3ccccc3O4)CC2=O)cc1C (stereo not given) showed an activity change, negative = inhibition of -2.92%. Molecule CC(=O)c1c(C)[nH]c(C(=O)COC(=O)CCOc2ccc(C)cc2)c1C has an activity change, negative = inhibition of 5.07%. Cc1cc(C(=O)CSc2nc(N)cc(=O)[nH]2)c(C)n1Cc1ccco1 gave an activity change, negative = inhibition of -33.6%. In the case of COc1cc(/C=N/NC(=O)c2cc(C)n(-c3ccc(F)cc3)c2C)cc(OC)c1O, the activity change, negative = inhibition is reported as -15.3%. For COC(=O)C1=C(C)Nc2ncnn2C1c1ccco1 (stereo not given), the activity change, negative = inhibition was 0.145%. For CC1COc2ccccc2N1C(=O)c1ccc(F)cc1 (stereo not given), the activity change, negative = inhibition was -77.4% (active). Molecule Cc1cc(Br)ccc1NC(=O)CN(C)C(=O)CN1C(=O)NC2(CCCC2)C1=O has an activity change, negative = inhibition of -4.3%. O=C1[C@H]2[C@@H](c3ccc(Cl)cc3)N3C(=O)N(c4cccc(F)c4)C(=O)[C@@]3(Cc3ccccc3)[C@H]2C(=O)N1C1CCCCC1 gave an activity change, negative = inhibition of 8.08%. Work on COC(=O)c1sc(NC(=O)c2ccc(OC)cc2OC)nc1C yielded an activity change, negative = inhibition of -40.1%. Molecule Cc1nn(-c2ccccc2)c(-n2cccc2)c1C(=O)O has an activity change, negative = inhibition of -12.1%. For Cc1ccc(CS(=O)(=O)c2ncc(Cl)c(C(=O)Nc3nnc(C)s3)n2)cc1, the activity change, negative = inhibition was -63.4% (active). COc1ccc(NC(=O)c2cc(-c3ccc(C)cc3)on2)cc1 showed an activity change, negative = inhibition of -1.83%. With O=C(O)c1ccc2c(c1)C(=O)N(NC(=O)c1ccc(O)cc1)C2=O the activity change, negative = inhibition was 0.898%. In the case of COc1ccc(Cn2c(=O)sc3ccccc32)cc1OC, the activity change, negative = inhibition is reported as -4.6%. With O=C(NC(=S)Nc1ccccc1N1CCCCC1)c1ccc(F)cc1 the activity change, negative = inhibition was -7.72%. O=C(COC(=O)Cc1ccccc1F)NNC(=O)c1ccc(Cl)cc1 gave an activity change, negative = inhibition of -1.7%. With CCC(C)(NC(=O)c1ccccn1)C(=O)NC1CCCCC1 (stereo not given) the activity change, negative = inhibition was -54.6% (active). In the case of C=CCOC(=O)C1=C[C@H](c2ccc(Br)cc2)C[C@H](OCCCCO)O1, the activity change, negative = inhibition is reported as -3.77%. Work on C=CCOc1ccc(/C=C/C(=O)OC(C)C(=O)Nc2ccc(NC(C)=O)cc2)cc1 (stereo not given) yielded an activity change, negative = inhibition of 12.2%. In the case of COc1cc2c(cc1O)[C@H](Cc1ccc(Oc3cc(C[C@@H]4NCCc5cc(OC)c(O)cc54)ccc3O)cc1)NCC2, the activity change, negative = inhibition is reported as -2.77%. With CCOC(=O)c1cccc(NC(=O)C2CCN(c3ncnc4c3nc3n4CCCCC3)CC2)c1 the activity change, negative = inhibition was -72.4% (active). With COc1ccc(C(=O)NNC(=O)c2cnccn2)cc1[N+](=O)[O-] the activity change, negative = inhibition was -85.3% (active). O=C(NNS(=O)(=O)c1ccc(F)cc1)c1cnccn1 gave an activity change, negative = inhibition of 4.99%. Molecule O=C(COc1cccc2c1CCNC2=O)NC1CCCCC1 has an activity change, negative = inhibition of -0.75%. For Cc1ccc(S(=O)(=O)N(Cc2cccc([N+](=O)[O-])c2)C(=O)N2CCN(C)CC2)cc1, the activity change, negative = inhibition was -0.764%. Work on CC1COc2ccccc2N1C(=O)c1cccnc1Cl (stereo not given) yielded an activity change, negative = inhibition of -2.12%.
